Most compounds without a hit are left out; they make up all but 4.3% or so of the library.
NadD inh – NadD (S. aureus) enzyme inhibition; purified NadD enzyme, colorimetric absorbance read-out; inhibition, % at 20 µM; actives 0.78% (n = 360,000); in the data active = inhibition above about 26%
FAS-TE inh – FAS thioesterase (human) inhibition | P49327 | recombinant FAS-TE, OMFH fluorogenic substrate, fluorescence endpoint | inhibition, % at 15 µM | actives 0.67% (n = 360,000) | AID 602261;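 active = compounds whose normalised, plate-corrected inhibition of enzyme fluorescence in the single-dose primary screen is 50% or more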;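 note: 0% = DMSO with enzyme and 100% = substrate without enzyme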
NR3A LBD binder – modulators (binders) of human NR3A ligand-binding domain; NR3A LBD differential scanning fluorimetry, Tm shift; 0% = protein alone, 100% = glycine-bound protein; Tm shift relative to glycine control, % at 25 µM; actives 2.5% (n = 340,000); AID 1259313;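 active = melting temperature shift of at least 10% of the positive control shift, at one fixed dose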
rCAG RNA binder – molecules binding r(CAG) RNA repeats; actives 1.3% (n = 370,000); inhibition, % at 3 µM; r(CAG) RNA repeat, TO-PRO-1 dye displacement fluorescence; AID 651821;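 active = inhibition above the plate cutoff, the mean of all test compounds on that plate plus 3 SD, cut at about 35% in these data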;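 note: 0% = DMSO alone and 100% = 100 µM mitoxantrone as full dye displacement; higher means more dye released from RNA so lower well fluorescence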
rCAG bind conf – r(CAG) RNA repeat binding, confirmation; shares compounds with rCAG RNA binder; TO-PRO-1 dye displacement fluorescence; inhibition, % at 3 µM; actives 70% (n = 4,300); AID 652065;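 active = inhibition above a per-plate cutoff, the mean inhibition of sample wells plus 3 SD, cut at about 35% in these data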;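 note: loss of TO-PRO-1 fluorescence as compound displaces dye from 1x1 AA loop RNA; 0% = DMSO only wells and 100% = 100 µM mitoxantrone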
dCAG dye counter – DNA CAG dye complex inhibition counter-screen; shares compounds with rCAG RNA binder; d(CAG) DNA oligo TO-PRO-1 dye displacement, fluorescence; inhibition, % at 3 µM; actives 94% (n = 4,300); AID 652068;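 active = inhibition above its plate's cutoff, the mean test-well inhibition plus 3 SD, cut at about 4.8% in these data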;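 note: 0% = DNA dye mix with DMSO and 100% = 100 µM mitoxantrone; hits displace the dye from DNA and so lower well fluorescence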
dCAG dye DR – DNA CAG dye complex inhibition, dose response counter-screen; shares compounds with rCAG RNA binder; DNA CAG/GTC duplex TO-PRO-1 dye displacement fluorescence; IC50, µM; actives 20% (n = 250); AID 686960; in the data active = IC50 below about 10 µM
* = called active by the depositor; i = inactive; / = not tested or not shown; ! = not confirmed by another sample.

SMILES | NadD inh | FAS-TE inh | NR3A LBD binder | rCAG RNA binder | rCAG bind conf | dCAG dye counter | others
O=C1NC(=Nc2ccccc2Cl)S/C1=C\c1cccc([N+](=O)[O-])c1O | 17 | 3 | 1 | 89* | 70* | 33* | dCAG dye DR=i
CCCN(CCC)S(=O)(=O)c1ccc(C(=O)NCc2n[nH]c(=S)n2-c2ccc(Cl)c(Cl)c2)cc1 | 17 | 5 | 1 | 35* | 29 | 7.0*
O=C(COC(=O)c1c2c(nc3ccccc13)CCCC2)Nc1ccc2c(c1)OCO2 | 6 | 14 | -1 | 11 | / | /
O=c1[nH]c2cc([N+](=O)[O-])ccc2c2ccccc12 | -2 | 9 | -1 | 2 | / | /
O=C(O)CN1C(=O)/C(=C\c2cc(Br)ccc2OCc2ccccc2Cl)SC1=S | 16 | 31 | 2 | 78* | 93* | 75*
CC(C)CNC(=O)COC(=O)c1c2c(nc3ccccc13)/C(=C\c1cccs1)CC2 | 12 | 9 | 5 | 20 | / | /
C=CCN(C(=O)Nc1ccc(Cl)cc1)C1CC(=O)N(c2ccc(OC)cc2)C1=O (configuration not stated) | -4 | 7 | 1 | 2 | / | /
Cc1nc(S/C(=C/c2ccc(-c3cc(Cl)ccc3C)o2)C(=O)O)n[nH]1 | 19 | 11 | -1 | 51* | 81* | 44*
O=c1oc2ccccc2c(Nc2cc3ccccc3cc2O)c1[N+](=O)[O-] | 6 | -3 | 7 | 41* | 56* | 20*
Cc1ccc(S(=O)(=O)/N=C2/NC(=O)/C(=C/c3ccc(Br)o3)S2)cc1 | 9 | 14 | -13 | 93* | 83* | 54*
O=C(CNC(=O)c1ccc(-c2ccccc2)cc1)Nc1ccc(S(=O)(=O)Nc2ncccn2)cc1 | 9 | -2 | -1 | 38* | 29 | 10*
CCOC1=C2CN(S(=O)(=O)c3ccccc3)[C@@H](c3ccccc3)C[C@H]2[C@H]2C(=O)N(c3ccccc3)C(=O)[C@H]2C1 | / | / | / | 15 | / | /
N#Cc1ccc(CC(=O)c2ccccc2)[nH]c1=O | 7 | -2 | 2 | 35* | 14 | 4
Cc1noc(NS(=O)(=O)c2ccc(NC(=O)CSc3nc4ccccc4s3)cc2)c1C | 3 | -3 | 9 | 70* | 61* | 25*
COc1ccc(-n2c(SCC(=O)NNC(=S)Nc3ccc(C)cc3)nnc2-c2ccccc2)cc1 | / | / | / | 30 | / | /
COC(=O)c1cc(=O)nc(NN=C2c3ccccc3-c3ccccc32)s1 | 18 | 26 | / | 38* | 94* | 77*
CCCCc1ccc(S(=O)(=O)NC(=O)C2(C)CCN2C(=O)C/C=C/c2ccccc2)cc1 (configuration not stated) | -2 | -1 | / | 58* | 55* | 18*
N#Cc1c(-c2ccc(Cl)cc2)cc(-c2ccccc2)nc1SCC(=O)O | 11 | 18 | -5 | 76* | 84* | 53*
Cc1cc(/C=C2\SC(=S)NC2=O)c(C)n1C | 35* | 2 | -5 | 51* | 22 | 7.9*
COc1ccc(/C=C2/SC(=S)N(NS(=O)(=O)c3ccc(C)cc3)C2=O)cc1 | 20 | 10 | -12 | 84* | 84* | 47*
COc1ccc(C(CCOC(=O)Oc2ccccc2)c2cc(OC)c(OC)c(OC)c2)cc1 (configuration not stated) | / | / | / | 1 | / | /
O=C(CN(CCc1ccccc1)S(=O)(=O)c1cccs1)N1CCOCC1 | / | / | / | 1 | / | /
COC(=O)c1sc(NC(=O)c2ccc(Cn3cc(Cl)cn3)o2)c(C#N)c1C | 3 | -8 | 2 | 48* | 42* | 13*
C=CCN(CC#Cc1ccc(C)cc1)Cc1ccc(OC)cc1OC | / | / | / | 4 | / | /
NC(c1csc(NC(=O)Nc2ccc(OC(F)(F)F)cc2)n1)C1CCCCC1 (configuration not stated) | 12 | -31 | / | 40* | 25 | 4
SMILES | NadD inh | FAS-TE inh | NR3A LBD binder | rCAG RNA binder | rCAG bind conf | dCAG dye counter | others
O=C(NCc1n[nH]c(=S)n1-c1ccc(Cl)c(Cl)c1)c1ccc(S(=O)(=O)N2CCCCC2)cc1 | 9 | 2 | -10 | 36* | 30 | 11*
COC(=O)c1c(N2C(=O)Nc3ccccc3N2O)sc2c1CCCC2 | -2 | -10 | -1 | 40* | 36* | 8.4*
c1ccc(-c2noc(C3CCCCC3)n2)nc1 | 2 | -6 | 1 | -5 | / | /
COc1ccc(Cc2nnc(NC(=O)Nc3cccc(OC)c3)s2)cc1 | 1 | -2 | 1 | 42* | 40* | 17*
CC(C)(C)C(=O)NC1=NN(c2c(Cl)cc(Cl)cc2Cl)C(=O)C1 | 0 | -11 | 0 | 44* | 5 | 4
Cc1ccc([C@@H]2CC=C(C(=O)O)[C@H](c3ccc(Br)cc3)N2S(=O)(=O)c2ccccc2C)cc1 | 11 | 9 | -4 | 86* | 81* | 48*
CC[C@@]12C(=O)N(c3cccc(F)c3)C(=O)N1[C@H](c1ccc(F)cc1)[C@@H]1C(=O)N(C3CCCCC3)C(=O)[C@@H]12 | 0 | 31 | -7 | / | / | /
CCOc1cc(Br)cc(/C=C2\SC(=Nc3ccccc3)NC2=O)c1O | 36* | 11 | -3 | 67* | 83* | 47*
COc1cccc(NC(=O)C2CCCN2C(=O)Nc2ccc(Cl)cc2)c1 (configuration not stated) | / | / | / | 1 | / | /
Cc1ccc(C)c(S(=O)(=O)Nc2ccccc2C(=O)Nc2cc(C)on2)c1 | -1 | 2 | -5 | 77* | 77* | 32* | dCAG dye DR=i
O=Cc1c(Sc2ccccc2)nc2ccccn2c1=O | -8 | 2 | 0 | 1 | / | /
N#C/C(=C\c1ccco1)C(=O)Nc1ccc(S(N)(=O)=O)cc1 | 0 | -8 | 2 | 1 | / | /
Cc1ccc(CSc2nc3c(c(SCC(=O)O)n2)CCCC3)cc1 | 3 | -2 | 1 | 36* | 23 | 5.7*
O=C(O)c1ccccc1NS(=O)(=O)c1cccc(-n2sc3ccccc3c2=O)c1 | 9 | -4 | -36 | 72* | 74* | 34* | dCAG dye DR=7.2*
C[C@@]12C(=O)N(c3ccccc3)C(=O)N1[C@@H]1c3ccccc3OC[C@@H]1[C@H]2c1ccccc1 | -9 | 32 | -1 | -2 | / | /
CC(C)C(NC(=O)c1ccccc1)C(=O)OCc1cc([N+](=O)[O-])cc2c1OCOC2 (configuration not stated) | 2 | 32 | 0 | 0 | / | /
O=C(OC12CCCN(C1)/C(=C/c1cccnc1)C2)c1ccco1 (configuration not stated) | / | / | / | 0 | / | /
